Sampled rows, rich in hits. Any-hit rate of the full collection: about 3.7%.
ANO1 block: mouse TMEM16A channel inhibition, primary screen; 310,000 tested, 1.2% active; normalized B-score (activity score, 25-100; higher = stronger inhibition) at 10 µM; HEK293 TMEM16A/YFP iodide influx fluorescence, ionomycin; Q8BHY3;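 active means ratio plate-corrected score three or more library SD toward inhibition, starting fluorescence score within five deviations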;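 further: score derived from kinetic fluorescence span divided by baseline fluorescence per well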
ANO1 activ: mouse TMEM16A channel activation, primary screen | HEK293 TMEM16A/YFP-H148Q/I152L, iodide quench fluorescence; hits give low values | B-score at 10 µM | 340,000 tested, 0.3% active | AID 623877;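 active means fluorescence-ratio B-score plate-corrected deviation score at least 3 library SD below zero, with starting fluorescence score within 5 deviations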;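 further: channel opened by trigger with iodide after compound preincubation; score built on the fluorescence ratio of max minus min over baseline; more negative score means more quench and so TMEM16A activation or potentiation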
GPR7 antag: blocks human GPR7 receptor signaling; P48145; GPR7-expressing cells, fluorescence antagonist assay; inhibition, % at 4.4 µM; 290,000 tested, 1.1% active; AID 1861; in the data active means inhibition above about 16%, passing the limit was not always enough;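 further: cells stimulated with the agonist NPW; 0% = agonist with vehicle and 100% = vehicle without agonist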
CHT block: human CHT choline transport inhibition. Q9GZV3. CHT-expressing cells, membrane potential dye, choline response; hits give low values. B-score at 10 µM. 310,000 tested, 0.86% active;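 active means B-score over 3 SD under the library average, and starting fluorescence ratio not unusually high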;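 further: choline stimulus applied at its EC90 after an EC20 pre-addition; B-score computed on integrated fluorescence ratio after choline addition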
Target sequence (Q9GZV3 whole entry, looked up): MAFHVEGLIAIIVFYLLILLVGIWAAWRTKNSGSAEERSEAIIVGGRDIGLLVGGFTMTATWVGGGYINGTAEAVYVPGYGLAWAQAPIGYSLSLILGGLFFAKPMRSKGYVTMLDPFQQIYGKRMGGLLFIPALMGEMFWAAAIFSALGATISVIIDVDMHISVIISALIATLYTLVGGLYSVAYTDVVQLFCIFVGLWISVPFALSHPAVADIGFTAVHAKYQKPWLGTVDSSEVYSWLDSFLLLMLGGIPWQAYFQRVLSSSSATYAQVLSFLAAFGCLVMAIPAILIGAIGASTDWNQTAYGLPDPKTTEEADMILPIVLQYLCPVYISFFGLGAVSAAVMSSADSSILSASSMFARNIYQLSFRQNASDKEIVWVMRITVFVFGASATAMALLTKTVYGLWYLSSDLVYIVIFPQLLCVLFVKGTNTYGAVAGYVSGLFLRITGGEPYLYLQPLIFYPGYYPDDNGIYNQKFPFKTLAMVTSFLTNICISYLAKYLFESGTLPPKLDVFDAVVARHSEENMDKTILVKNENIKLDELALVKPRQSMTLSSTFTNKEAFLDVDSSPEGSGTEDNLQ
Kir21 inh: Kir2.1 (mouse) channel inhibition; P35561; HEK293-Kir2.1, FluxOR thallium flux fluorescence; hits give low values; B-score at 10 µM; 310,000 tested, 0.85% active;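 active means fluorescence ratio B-score at or below minus 3 SD of library scores, with starting-brightness B-score within 2 SD, cut at about -4.2 in these data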;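 further: channel flux triggered by added potassium and thallium sulfate stimulus; B-score of peak minus minimum fluorescence over baseline after thallium stimulus; more negative B-score means stronger Kir2.1 block with less thallium influx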
CHT allo act: human CHT allosteric activation. Q9GZV3. CHT-expressing cells, membrane potential dye, choline EC20; hits give high values; LV-AA mutant CHT in HEK293 cells. B-score at 10 µM. 310,000 tested, 0.49% active. AID 488977;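 active means initial fluorescence not abnormally high and integrated response B-score, plate-corrected, over 3 SD above library mean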
TMEM16A reconf: TMEM16A (mouse) chloride channel inhibition, re-confirmation; 2,300 tested, 39% active; HEK293 TMEM16A/YFP-H148Q, iodide quench fluorescence; ionomycin added to raise cell calcium; shares compounds with ANO1 block; inhibition, % at 10 µM; AID 652189;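 active means mean duplicate percent inhibition, scaled so buffer wells are 0 and the reference blocker 100, over three buffer SD above buffer mean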
HEK293 Ca mobil: counter-screen for TMEM16A inhibitors: effect on calcium mobilization | TMEM16A/YFP HEK293, Fluo4 calcium mobilization | 2,300 tested, 2% active | shares compounds with ANO1 block | calcium response (% of ionomycin), % at 10 µM | AID 652231;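 active means duplicate-averaged calcium signal over 20% of the ionomycin maximum, relative to buffer baseline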;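 further: each well's signal is peak minus trough fluorescence divided by its pre-addition baseline; 0% = buffer wells and 100% = ionomycin wells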
YFP-HEK293 quench: acts in parental YFP-HEK293 cells lacking TMEM16A, counter-screen | shares compounds with ANO1 block | iodide YFP quench, ionomycin | YFP ratio F(max-min)/F0 at 10 µM | 2,300 tested, under 10 active;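 active means yellow fluorescent protein signal ratio exceeding the buffer control mean by over 5 SD of those controls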;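 further: ratio is mean of duplicate wells from kinetic YFP trace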
ClC-1 inh: selectivity of TMEM16A inhibitors: inhibition of rat ClC-1 chloride channel; CHO ClC-1-YFP, iodide influx fluorescence quench; iodide control reads 0, buffer control 100; ratio percent, % at 10 µM; shares compounds with ANO1 block; 2,300 tested, under 10 active;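 active means duplicate-mean ratio percent above the mean of iodide-only control wells, which defines zero, plus 5 of their SD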;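 further: higher percent means stronger block of ClC-1 iodide influx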
* = called active by the depositor; i = inactive; . = no result shown.

SMILES	ANO1 block	ANO1 activ	GPR7 antag	CHT block	Kir21 inh	CHT allo act	TMEM16A reconf	HEK293 Ca mobil	YFP-HEK293 quench	ClC-1 inh
COc1ccccc1N(Cc1ccccc1)S(=O)(=O)c1cccc(C(=O)N2CCCCC2)c1	.	i	.	.	.	.	.	.	.	.
COc1ccc(-c2[nH]ncc2-c2cscn2)c(O)c1	i	i	5	i	1.3	i	.	.	.	.
CCCCCCSc1ccc([C@@H]2[C@H]3C(=O)N(CC)C(=O)[C@H]3[C@]3(C(=O)OC)CCCCN23)cc1OC	.	i	.	.	.	.	.	.	.	.
Cc1ccccc1NC(=O)C1CCCN1S(=O)(=O)c1ccc2c(c1)n(C)c(=O)c(=O)n2C (stereo unspecified)	25*	i	-2	i	0.8	i	i	i	-1.1	5
COc1ccc(CN2CCN(C(=O)c3cc(-c4cccnc4)nc4ccc(Cl)cc34)CC2)c(OC)c1OC	i	i	-3	i	-0.49	i	.	.	.	.
Cc1ccc(NC(=O)CNc2ccc(Cl)c(Cl)c2)cc1S(=O)(=O)N(C)C	100*	i	18	i	0.82	i	28%*	i	-0.95	-4
CCN(CC)c1ccc2cc(-c3nnc(-c4ccc(Br)cc4)o3)c(=O)oc2c1	.	.	-8	.	.	.	.	.	.	.
O=C(CC(Cc1ccccc1)c1ccco1)NC1CCCCC1 (stereo unspecified)	i	i	-1	i	-2.7	i	i	i	-1.2	0
O=C(CSc1ncnc2ccccc12)c1ccc2c(c1)OCCO2	25*	i	-14	i	-0.05	i	39%*	i	-0.91	-19
CCCn1c(=O)c2ccccc2n2c(SCc3nc4ccccc4s3)nnc12	i	i	-12	i	-0.64	i	.	.	.	.
N#Cc1nnn(-c2ccc(Cl)cc2)c1N	i	i	-12	i	-0.05	i	.	.	.	.
CCOc1cc(/C=N/NC(=O)CN2CCCCC2)ccc1OCc1ccc(Cl)cc1	i	i	-12	i	-0.18	i	.	.	.	.
CN(C)c1ccc(N=Nc2ccccc2C(=O)OCC(=O)NCC2CCCCC2)cc1	100*	i	-17	i	-2.4	i	i	i	-0.86	-12
c1ccc2c(c1)nc(N1CCOCC1)c1nncn12	i	i	-1	i	-0.15	i	.	.	.	.
O=C(Cn1cc([N+](=O)[O-])cn1)NCc1cc2ccccc2[nH]1	i	i	-2	i	-0.3	i	.	.	.	.
Cc1ccc(C(=O)N2CCN(c3ccc(F)cc3)CC2)cc1S(=O)(=O)N1CCCCC1	i	i	5	i	0.08	i	.	.	.	.
FC(F)(F)c1ccc(N2CCN(c3cc(-c4ccccc4)nc4ncnn34)CC2)nc1	100*	i	-13	i	1.2	i	36%*	i	-0.79	-20
COC(=O)c1cc(CSc2nc3ccccc3c(=O)n2C)oc1C	100*	i	-14	i	-0.27	i	34%*	i	-1.1	-12
CCOC(=O)C(=O)Nc1ccc(S(=O)(=O)Nc2ncccn2)cc1	25*	i	-9	i	0.88	i	i	i	-1.1	2
CCOC(=O)C1CCN(c2ncnc3c2oc2ccccc23)CC1	100*	i	-2	i	-2	i	22%*	i	-0.9	-16
O=C(CCNC(=O)Cn1ccc2ccccc2c1=O)NCC1CCCC1c1ccccc1 (stereo unspecified)	i	i	0	i	0.18	i	.	.	.	.
CN(C)c1ccc(N=Nc2ccccc2C(=O)OCC(=O)NC2CCCC2)cc1	i	i	-7	i	-0.42	i	.	.	.	.
Cc1[nH]n(-c2ccccc2)c(=O)c1C(C[N+](=O)[O-])c1ccc(F)cc1 (stereo unspecified)	i	i	-13	i	0.67	i	.	.	.	.
c1ccc(CN2CCN(c3ncnc4c3[nH]c3ccccc34)CC2)cc1	100*	i	0	i	-0.57	i	19%*	i	-0.99	-24
Cc1nnc2n1CCCCC2	i	i	10	i	0.78	i	.	.	.	.
SMILES	ANO1 block	ANO1 activ	GPR7 antag	CHT block	Kir21 inh	CHT allo act	TMEM16A reconf	HEK293 Ca mobil	YFP-HEK293 quench	ClC-1 inh
Cc1csc(SCC(=O)Nc2cc([N+](=O)[O-])ccc2F)n1	.	i	.	.	.	.	.	.	.	.
C=CCOc1ccc(/C=C2\SC(=S)N(NS(=O)(=O)c3ccccc3)C2=O)cc1	100*	i	-18	-6.2*	3.3	i	88%*	i	-1.1	-48
Cc1oc2cc([N+](=O)[O-])c(O)c([N+](=O)[O-])c2c1C(=O)c1ccc(Cl)cc1	25*	i	-9	i	4.2	i	32%*	i	-0.88	-16
O=C1c2cccc3c(N4CCCCC4)ccc(c23)C(=O)N1CCO	i	i	0	i	-0.38	i	i	i	-1.1	-50
O=C(COCc1nc2ccccc2c(=O)[nH]1)NC1CCCC1	100*	i	-9	i	-0.21	i	i	i	-1.1	-8
O=C(c1cc(-c2ccccc2)on1)N1CCc2ccccc2C1	i	i	1	i	2.3	i	.	.	.	.
N#Cc1c(NC(=O)CSc2nnnn2C2CCCCC2)sc2c1CCCC2	25*	i	13	i	0	i	i	i	-1.1	-8
CN(C)C(=O)c1cc(C(=O)c2ccc(Cl)cc2Cl)c[nH]1	i	i	24	i	-1.5	i	.	.	.	.
Fc1ccccc1OCCSc1nnnn1-c1ccccc1	i	i	16	i	-0.37	i	22%*	i	-0.87	2
O=C(Nc1nnc(-c2ccccc2Cl)o1)c1nc2ccccc2s1	100*	i	-4	i	-0.4	i	i	i	-1.1	-16
CCn1ccnc1[C@@H]1C[C@H]2CN(c3ccccc3OC)C(=O)[C@]23CCCN13	i	i	-7	i	3.6	i	.	.	.	.
O=C(Nc1ccc(Cl)cc1)c1csc(Cc2ccccc2)n1	25*	i	-10	i	-0.01	i	30%*	i	-0.87	-4

Screening results from PubChem.
